These results are taken from PubChem BioAssay (NCI).

Some test systems named below: SK-MEL-2 melanoma; EKVX NSCLC; TK-10 renal; A498 renal; CCRF-CEM leukemia; MOLT-4 leukemia; SR leukemia; RPMI-8226 leukemia; OVCAR-8 ovarian; OVCAR-5 ovarian; OVCAR-4 ovarian; SK-OV-3 ovarian; IGROV1 ovarian; OVCAR-3 ovarian; HS 578T breast; NCI/ADR-RES ovarian; UO-31 renal; ACHN renal; CAKI-1 renal; SN12C renal.
What all share (experiment): NCI-60 one-dose screen, 48 h (100 = growth as untreated, 0 = no growth, -100 = all killed)
Details in all cases: 10 µM unless noted

This is part of a sample that, as a whole, favours compounds with a hit. Of some 83,000 tested, about 20% had one in any assay.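 Results are percent growth after 48 hours of single-concentration exposure. 100 means growth as in untreated cells, lower positive values show inhibition; negative values down to -100 show cell death.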 Unmarked numbers belong to inactive results. Activity calls are given as the source filed them. The calls were made as follows: active = growth percent below 10; inactive = the rest.

Regarding `CCC(C)NCc1ccccc1` (configuration not stated), the growth in the assay on SK-MEL-2 melanoma is 92.6%; in the assay on EKVX NSCLC it was 103%; in the assay on TK-10 renal, 96.9%; with A498 renal, 88.8%; in the assay on CCRF-CEM leukemia, 83.4%; in the assay with MOLT-4 leukemia, 93.5%. Besides, the growth in the assay on SR leukemia is 104%; with RPMI-8226 leukemia, 95.7%; with OVCAR-8 ovarian, 102%; in the assay on OVCAR-5 ovarian, 114%; in the assay with OVCAR-4 ovarian it was 109%; in the assay with SK-OV-3 ovarian it was 101%. The growth with IGROV1 ovarian was 109%; in the assay with OVCAR-3 ovarian it was 104%; in the assay on HS 578T breast it was 105%; in the assay on NCI/ADR-RES ovarian, 98.1%.
As to `C[C@@H]1C(=O)N(C[C@H](Cc2ccccc2)NC(=O)OCc2ccccc2)[C@]1(Cc1ccccc1)C(=O)OC(C)(C)C`, the growth was 76.8% with SK-MEL-2 melanoma; 60.3% with EKVX NSCLC; 46.5% in the assay on UO-31 renal; 67.2% with TK-10 renal; 75.2% in the assay with ACHN renal; 51.4% with CAKI-1 renal. Also, the growth in the assay on A498 renal is 54%; in the assay with MOLT-4 leukemia it was 34%; with RPMI-8226 leukemia, 41.3%; in the assay on OVCAR-8 ovarian, 66.9%; in the assay on OVCAR-5 ovarian, 91.5%; with OVCAR-4 ovarian it was 52.4%. Besides, the growth is 70.2% in the assay on SK-OV-3 ovarian; 69.7% in the assay with IGROV1 ovarian; 70.3% in the assay on OVCAR-3 ovarian; 79.4% in the assay with HS 578T breast; 63% in the assay with NCI/ADR-RES ovarian.
For `Nc1c(-c2nc3ccc(Br)cc3c(=O)[nH]2)nnn1-c1ccccc1`, the growth was 94.6% in the assay on SK-MEL-2 melanoma; 101% with EKVX NSCLC; 106% in the assay on UO-31 renal; 84.3% with TK-10 renal; 71.6% with ACHN renal; 103% with CAKI-1 renal. Further, the growth with A498 renal was 87.4%; in the assay on CCRF-CEM leukemia, 93.3%; with MOLT-4 leukemia it was 85.1%; in the assay on SR leukemia it was 57.7%; with RPMI-8226 leukemia it was 92.1%; with OVCAR-8 ovarian, 97.7%. In addition, the growth was 95.8% in the assay with OVCAR-5 ovarian; 6.63% (active) in the assay with OVCAR-4 ovarian; 112% in the assay on SK-OV-3 ovarian; 80.2% with OVCAR-3 ovarian; 91.8% in the assay with HS 578T breast; 80.9% in the assay on NCI/ADR-RES ovarian.
Turning to `O=C1CSC(c2ccccc2)N1c1ccccc1` (configuration not stated), the growth with SK-MEL-2 melanoma is 74.4%; with SN12C renal, 101%; in the assay on UO-31 renal, 85.7%; in the assay with TK-10 renal it was 110%; in the assay with ACHN renal, 101%; with CAKI-1 renal, 102%. Besides, the growth with A498 renal is 61.7%; with CCRF-CEM leukemia, 97.1%; in the assay on MOLT-4 leukemia, 107%; in the assay on SR leukemia it was 88%; with RPMI-8226 leukemia, 100%; with OVCAR-8 ovarian, 102%. The growth with OVCAR-5 ovarian is 103%; in the assay on OVCAR-4 ovarian it was 104%; with SK-OV-3 ovarian, 100%; in the assay on IGROV1 ovarian it was 112%; in the assay on OVCAR-3 ovarian, 112%; in the assay on HS 578T breast it was 86.8%. In the assay on NCI/ADR-RES ovarian, the growth is 100%.
Consider `COc1cc(/C=C/C(=O)c2cccc(-n3cc(-c4ccccc4)[nH]c3=O)c2)cc(OC)c1OC`, for which the growth was -64.5% (active) in the assay on SK-MEL-2 melanoma; 17% in the assay on EKVX NSCLC; -45.2% (active) with UO-31 renal; -5.4% (active) in the assay on TK-10 renal; -64.9% (active) in the assay on ACHN renal; 12.2% in the assay on CAKI-1 renal. Besides, the growth was 33.2% with A498 renal; 3.61% (active) in the assay with CCRF-CEM leukemia; -12.6% (active) in the assay with MOLT-4 leukemia; -15.9% (active) with SR leukemia; -39.4% (active) with RPMI-8226 leukemia; 12.5% in the assay on OVCAR-8 ovarian. The growth with OVCAR-4 ovarian is -7.54% (active); in the assay on SK-OV-3 ovarian it was 4.74% (active); in the assay with IGROV1 ovarian it was -23.8% (active); in the assay on OVCAR-3 ovarian, 6.35% (active).
As for `Nc1nc(N)c(-c2ccc(Cl)cc2)c(/C=C/c2ccc([N+](=O)[O-])cc2)n1`, the growth with SK-MEL-2 melanoma is 88.7%; with SN12C renal it was 93.6%; in the assay with UO-31 renal, 41.7%; in the assay with TK-10 renal it was 109%; in the assay with ACHN renal, 90.8%; in the assay with CAKI-1 renal, 86.3%. The growth is -3.32% (active) in the assay with A498 renal; 34.8% in the assay on CCRF-CEM leukemia; 27.6% in the assay with MOLT-4 leukemia; 44% in the assay on SR leukemia; 67% with RPMI-8226 leukemia; 89.2% with OVCAR-8 ovarian. For the same molecule, the growth in the assay on OVCAR-5 ovarian is 108%; in the assay on OVCAR-4 ovarian, 77.3%; in the assay with SK-OV-3 ovarian, 114%; in the assay on IGROV1 ovarian, 22.4%; in the assay with OVCAR-3 ovarian, 75.9%; with HS 578T breast, 60.5%. Also, the growth in the assay with NCI/ADR-RES ovarian is 68.3%.
`C=C(Cl)COC(=O)C(C)(C)O`: the growth with SK-MEL-2 melanoma is 92.9%; in the assay with SN12C renal it was 107%; in the assay with UO-31 renal, 92.7%; in the assay with TK-10 renal it was 89.5%; in the assay on ACHN renal, 105%; with CAKI-1 renal, 94.6%. Further, the growth with A498 renal was 94.1%; in the assay on CCRF-CEM leukemia, 92.6%; in the assay with MOLT-4 leukemia, 97.1%; with SR leukemia, 91.2%; in the assay on RPMI-8226 leukemia, 99.5%; with OVCAR-8 ovarian, 98.7%. In addition, the growth was 102% in the assay on OVCAR-5 ovarian; 93.3% with OVCAR-4 ovarian; 97.2% in the assay with SK-OV-3 ovarian; 109% with IGROV1 ovarian; 109% in the assay on OVCAR-3 ovarian; 110% in the assay with HS 578T breast. Further, the growth in the assay on NCI/ADR-RES ovarian is 95.2%.
With `CCCCCCNC(=O)c1cc(NCc2cc(O)ccc2O)ccc1O`, the growth in the assay on SK-MEL-2 melanoma is 95.5%; in the assay on EKVX NSCLC it was 66.6%; in the assay with UO-31 renal, 34.4%; with TK-10 renal, 68.6%; in the assay on ACHN renal, 57.1%; in the assay on CAKI-1 renal, 56.3%. For the same molecule, the growth with A498 renal was 99%; with CCRF-CEM leukemia, 5.38% (active); in the assay with MOLT-4 leukemia it was 12.5%; with RPMI-8226 leukemia, -12.3% (active); with OVCAR-8 ovarian it was 30.9%; in the assay with OVCAR-5 ovarian, 77.5%. Also, the growth in the assay on OVCAR-4 ovarian was 66.5%; in the assay on SK-OV-3 ovarian, 74.5%; with IGROV1 ovarian it was 70.7%; with OVCAR-3 ovarian it was 27.4%; in the assay with HS 578T breast, 70.5%; in the assay on NCI/ADR-RES ovarian it was 59.2%.
